Data reported in PubChem BioAssay (NCI).
This is part of a sample that, as a whole, favours compounds with a hit. Of some 83,000 tested, about 20% had one in any assay.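 96-well plates, one dose, 48 hours. Percent growth reported; active if below 10.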 A number with no mark means an inactive call. Activity calls are given as the source filed them.

How the values were obtained:
Assay in all cases: NCI-60 one-dose screen, 48 h (100 = growth as untreated, 0 = no growth, -100 = all killed)
Conditions in all cases: 10 µM unless noted
NCI-H23 lung = test system: NCI-H23 lung
NCI-H226 lung = test system: NCI-H226 lung
NCI-H322M lung = test system: NCI-H322M lung
HOP-62 NSCLC = test system: HOP-62 NSCLC
NCI-H460 lung = test system: NCI-H460 lung
HOP-92 NSCLC = test system: HOP-92 NSCLC
NCI-H522 lung = test system: NCI-H522 lung
A549/ATCC NSCLC = test system: A549/ATCC NSCLC
786-0 renal = test system: 786-0 renal
DU-145 prostate = test system: DU-145 prostate
K-562 leukemia = test system: K-562 leukemia
MALME-3M melanoma = test system: MALME-3M melanoma
MDA-MB-231 breast = test system: MDA-MB-231 breast
RXF 393 renal = test system: RXF 393 renal
SF-268 CNS = test system: SF-268 CNS
SF-295 CNS = test system: SF-295 CNS
SF-539 CNS = test system: SF-539 CNS
UACC-257 melanoma = test system: UACC-257 melanoma
M14 melanoma = test system: M14 melanoma

Compound | growth (NCI-H23 lung) | growth (NCI-H226 lung) | growth (NCI-H322M lung) | growth (HOP-62 NSCLC) | growth (NCI-H460 lung) | growth (HOP-92 NSCLC) | growth (NCI-H522 lung) | growth (A549/ATCC NSCLC) | growth (786-0 renal) | growth (DU-145 prostate) | growth (K-562 leukemia) | growth (MALME-3M melanoma) | growth (MDA-MB-231 breast) | growth (RXF 393 renal) | growth (SF-268 CNS) | growth (SF-295 CNS) | growth (SF-539 CNS) | growth (UACC-257 melanoma) | growth (M14 melanoma)
O=c1cc(-c2ccc(OCc3ccccc3)cc2)oc2c(I)c(OCc3ccccc3)cc(OCc3ccccc3)c12 | 103% | 90% | 96.6% | 125% | 99.2% | 108% | 91.5% | 96.4% | 96.8% | 105% | 84.3% | 107% | 110% | 139% | 99% | 99% | 100% | 95.9% | 95.6%
N=c1ccn2c(n1)OC1C(O)C(CO)OC12 (stereo unspecified) | 24.7% | 45.1% | 63.8% | 24.5% | -9.72% (active) | 49.2% | 35.9% | 16.2% | 15% | 11.7% | 94.5% | 43.5% | 91.7% | 28.7% | 40.9% | 36.7% | 25.1% | 54.6% | -25.5% (active)
CC(C)(O)c1cccc(F)c1 | 104% | 105% | 100% | 138% | 112% | 86.1% | 99.6% | 104% | 104% | 107% | 105% | 101% | 89.5% | 107% | 106% | 106% | 88% | 108% | 95.6%
CC(c1ccc(-n2cccn2)cc1)c1cnc(N2CCc3ccc(C(N)=O)cc3C2)s1 (stereo unspecified) | 59% | 43.6% | 86.8% | 82.2% | 74.5% | 71% | 41% | 65.8% | 65.8% | 88.2% | 30.4% | 72.4% | 72.5% | 82.2% | 86% | 52.3% | 70.7% | 48.7% | 45.6%
CCOC(=O)C1C(=O)C=C(c2cnccn2)CC1c1ccc(OC)c(OC)c1 (stereo unspecified) | 95.6% | 96.1% | 103% | 88.3% | 114% | 58.2% | 73.3% | 86.6% | 83.7% | 105% | 81.3% | 100% | 110% | 114% | 102% | 95.1% | 95.7% | 81.8% | 85.5%
O=C1Nc2ccc(Cl)cc2/C1=N/N=C/c1c[nH]c2ccccc12 | 86.1% | 81.9% | 75.5% | 80.4% | 72% | 93.1% | 73.2% | 87.2% | 95.8% | 64.2% | 88.4% | 82.8% | 64.3% | 62.7% | 76.2% | 103% | 82.6% | 98.8% | 72%
COC(=O)CCCNC(=O)C(=O)c1c(O)c(O)c(C(C)C)c2cc(C)c(-c3c(C)cc4c(C(C)C)c(O)c(O)c(C(=O)C(=O)NCCCC(=O)OC)c4c3O)c(O)c12 | 11.8% | -17.2% (active) | 29.6% | 13% | 0.963% (active) | -0.407% (active) | -38.9% (active) | -6.82% (active) | 4.56% (active) | -0.703% (active) | 6.26% (active) | 19.7% | -16.3% (active) | -6.97% (active) | 8.13% (active) | -7.03% (active) | -1.93% (active) | -21.5% (active) | -20.7% (active)
c1ccc2c(c1)nc(-n1ccnc1)c1nc3ccccc3n12 | 65.8% | 65.7% | 71.9% | 47.9% | 40.7% | 80.9% | 26.9% | 54.3% | 73.1% | 76.9% | 88.1% | 92.9% | 72.3% | 64.9% | 37.9% | 83.7% | 66% | 82.3% | 93.1%
CCNCCNc1cc(-c2ccc(C(=O)OC)cc2)c(C#N)c2nc3ccccc3n12 | 66.6% | 87.8% | 43.7% | 68.4% | 4.26% (active) | 71% | 32.3% | 11.9% | 44.2% | 38.1% | 2.65% (active) | 88.5% | 0.164% (active) | 16% | 30.8% | -62.1% (active) | -80.1% (active) | 53.1% | 31.5%
